Measured values from publication PMC12136788.
Residue numbers refer to the chain shown, from its start. Over roughly 24,000 sequences, “enrichment r” has its median near 0.99; the highest 2% begin near 3.7. Shown is part of a subset that was picked to be rich in the highest values.

T1: UNK ZnF1-3 (human, UniProt Q9C0B0 31-174)
T1 sequence: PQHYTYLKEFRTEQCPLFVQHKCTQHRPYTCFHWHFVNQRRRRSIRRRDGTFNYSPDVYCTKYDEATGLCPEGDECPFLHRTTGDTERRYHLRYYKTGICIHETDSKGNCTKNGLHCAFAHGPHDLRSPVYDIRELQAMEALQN

B1: chr14:89338683:89338684:+_ENSG00000165533_ENST00000346301|hu_hu|hu_hu_hu_mus_False|38_98 (ssRNA)
RNA: GGGAGUUCUACAGUCCGACGAUCGUGGUUGUUGUGGACCAGAGCCAGCCUGAAGCAUUGGUGGGCCAAGUUUGUAUCUCCGAUUCCCACAGCUAUGUGUCCCAAGUUGUACCAGACAUCAGCUGCCUCUUCUUCAUUUUCAGCCAACAGAGGAUUGAGCAUCA
B2: chr3:179287964:179287965:+_ENSG00000136518_ENST00000429709|hu_hu|hu_hu_hu_mus_True|68_68 (ssRNA)
RNA: GGGAGUUCUACAGUCCGACGAUCCUUGAGUGGUGAGAUGGCCUCCAUGUUCUCCCUGGGCACGCGGAGAGCAUUAGUGUCUAUGUAGUAGGUGGGCCCGCCCUGCUUGCCUUUGUCACCAUCAAUCUCCAUCAUUGUACUUCCCAACAGAGGAUUGAGCAUCA
B3: chr7:117217587:117217588:+_ENSMUSG00000061079_ENSMUST00000084727|mus_hu|FALSE|FALSE (ssRNA)
RNA: GGGAGUUCUACAGUCCGACGAUCGAUAUAAGCUGUGGUACCAUCUUCCAGCUGAACCGCCUGUAAUGCACUCUGGUCAUAACUAUUACUUUUAGGUAUGGGUACAUGUUGAACAUAGGCCGCAGAACCAUCUUCCAACUGAAUCAACAGAGGAUUGAGCAUCA
B4: chr5:95152273:95152274:-_ENSG00000173221_ENST00000237858|hu_mus|motif|central (ssRNA)
RNA: GGGAGUUCUACAGUCCGACGAUCCAGCCGAGUCAUCAGCUCCCCAGUCUGUUGCAUGGAGAUUAGAUCACUGCAUCCGCCGGUGCAGUCUUUACCUAUGAAGACCCGAGGAACUGUUCUCGCUCCGGUGAGCUGUUGUAAAUACAACAGAGGAUUGAGCAUCA
B5: 12280944_12281064_4437_CDS_ENSMUSG00000032625_ENSMUST00000046121|mouse|control|control (ssRNA)
RNA: GGGAGUUCUACAGUCCGACGAUCGGGCUGGGUGCAGGUUUCCUCCAAAACUAUUUGUUUAUUACCAUCUAUGAUGAGCUCUGUGUUAGCACAGAACUCUUCGUCCACCACUUUGCUGAAAUCCUCAGCUGAGCCAUCACUCACCAACAGAGGAUUGAGCAUCA
B6: chr15:79189586:79189587:+_ENSG00000185787_ENST00000426013|hu_hu|FALSE|FALSE (ssRNA)
RNA: GGGAGUUCUACAGUCCGACGAUCUGAAAACACUGGCAGCAAUUUUGAAAUGAAAAAAAAAAAGAAAGAAGAAAAAAGGAGCUAUUACCCCCUUUUAUUUUUUCUCUGUUUAAAAUCAAACAGAAAACAAACAUCAAUUGUUAUCAACAGAGGAUUGAGCAUCA
B7: 65006457_65008074_834_CDS_ENSMUSG00000029920_ENSMUST00000031984|mouse|control|control (ssRNA)
RNA: GGGAGUUCUACAGUCCGACGAUCUGUUGAUUCAAUCAACUUUAGAAGAUCACUGUCACUUCUUUGUGGAAACAGUUCCUUCAAUGUCUGAAGCUUAGCAUCUUUAAGAUCUUCCAAUUCUGAAAGGUCUUCCAGUUCUGAACUCAACAGAGGAUUGAGCAUCA
B8: 54532588_54532708_162_CDS_ENSMUSG00000073678_ENSMUST00000097739|mouse|control|control (ssRNA)
RNA: GGGAGUUCUACAGUCCGACGAUCGAAUUUAAAUGUAUCCUUUUUUUUUUCCCCUAAAAAAGGGAUGUAAAAAAUCCAAUAUGAAACAGAAAAAGUACACAUGAAAUACAAAAUACACUGUCUGUUUGGCUCUGGAGCAGUUAGCAACAGAGGAUUGAGCAUCA
B9: chr7:75956504:75956505:-_ENSG00000170027_ENST00000307630|hu_mus|motif|central (ssRNA)
RNA: GGGAGUUCUACAGUCCGACGAUCAUAGAACUGCAUGUCACUAUAGCAACAUCCAAAACAGAUCAAUCUGUUACAAUCACGGUUUGGUAAAGCAAACUUUACCCCUGAAAGGAAAAAAUUAAAUUAAAAAAAAGAAGUUUAAAACAACAGAGGAUUGAGCAUCA
B10: chr7:75956504:75956505:-_ENSG00000170027_ENST00000307630|hu_mus|FALSE|FALSE (ssRNA)
RNA: B9 RNA with G80U, G81A
B11: chr15:79189586:79189587:+_ENSG00000185787_ENST00000426013|hu_hu|motif|central (ssRNA)
RNA: B6 RNA with U82G, A83G
B12: chr9:37780659:37780660:-_ENSG00000107371_ENST00000396521|hu_hu|FALSE|FALSE (ssRNA)
RNA: GGGAGUUCUACAGUCCGACGAUCGGUUCACCUGAAAAAACCCAUAGUUUUUUGCCUCAACUGACCUGUAAAAAAGUCCACCUAUAUCAACUUUCUGCCAAUCUGGAGAAGAUCUGUUUUCUUUGAUCUGACGUCAUGUGUUCACAACAGAGGAUUGAGCAUCA
B13: chr1:225611761:225611762:-_ENSG00000143815_ENST00000272163|hu_mus|hu_hu_hu_mus_True|8_98 (ssRNA)
RNA: GGGAGUUCUACAGUCCGACGAUCCCAGGCCAUCGGCCUCUUACCACUUCACCCUCAACAAACUUCCUACUUGGCAUUUUCUAAAAUUAGUCUGGCCGCGCUCCGGCGGGAACUCCAGCCACUCCAGGGAGAAUAGUAGCAGCCCAACAGAGGAUUGAGCAUCA
B14: 35472726_35489589_359_3pUTR_ENSMUSG00000029840_ENSMUST00000031866|mouse|control|control (ssRNA)
RNA: GGGAGUUCUACAGUCCGACGAUCCUGUCCACAAUCUGCAGCAUAAUGAAGAGGCUUCCUUCCACCCUCUAGUGUCCGGUUGACAUCUUCUCCCUUAGCCACAUAGUCCUUCACCUCAUCCAAGUCUCCGUUUUUCAGGGCCCACAACAGAGGAUUGAGCAUCA

target: T1, UNK ZnF1-3; assay: nsRBNS (natural sequence RNA bind-n-seq); RBNS binding buffer (assumed for nsRBNS): 25 mM Tris pH 7.5, 150 mM KCl, 3 mM MgCl2, 0.01% Triton X-100, 500 ug/ml BSA, 20 U/ml SUPERase-In, 4 C; UNK is unkempt and MSI1 is Musashi-1; names of the RNAs are library labels; protein concentration not given here; high values mean tight binding

Binder	binding signal [enrichment R]
B1	0.877
B2	0.757
B3	0.834
B4	1.01
B5	0.732
B6	3.39
B7	0.355
B8	1.05
B9	6.25
B10	9.16
B11	3.68
B12	0.913
B13	1.11
B14	0.866
